Sampled rows, rich in hits. Any-hit rate of the full collection: about 1.9%.
Rev-erbA mod = modulators of human Rev-erb alpha DNA binding; P20393; Rev-erbα–FITC-DNA binding, fluorescence polarization, 90 min; activity, % at 10 µM; 370,000 tested, 0.79% active; AID 1259318;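 active = activity above about 14%, limit read from the data; passing the limit was not always enough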;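 note: 0% = DMSO wells with 35 nM protein and 100% = DMSO wells with 750 nM protein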
Target sequence (P20393 whole entry, looked up): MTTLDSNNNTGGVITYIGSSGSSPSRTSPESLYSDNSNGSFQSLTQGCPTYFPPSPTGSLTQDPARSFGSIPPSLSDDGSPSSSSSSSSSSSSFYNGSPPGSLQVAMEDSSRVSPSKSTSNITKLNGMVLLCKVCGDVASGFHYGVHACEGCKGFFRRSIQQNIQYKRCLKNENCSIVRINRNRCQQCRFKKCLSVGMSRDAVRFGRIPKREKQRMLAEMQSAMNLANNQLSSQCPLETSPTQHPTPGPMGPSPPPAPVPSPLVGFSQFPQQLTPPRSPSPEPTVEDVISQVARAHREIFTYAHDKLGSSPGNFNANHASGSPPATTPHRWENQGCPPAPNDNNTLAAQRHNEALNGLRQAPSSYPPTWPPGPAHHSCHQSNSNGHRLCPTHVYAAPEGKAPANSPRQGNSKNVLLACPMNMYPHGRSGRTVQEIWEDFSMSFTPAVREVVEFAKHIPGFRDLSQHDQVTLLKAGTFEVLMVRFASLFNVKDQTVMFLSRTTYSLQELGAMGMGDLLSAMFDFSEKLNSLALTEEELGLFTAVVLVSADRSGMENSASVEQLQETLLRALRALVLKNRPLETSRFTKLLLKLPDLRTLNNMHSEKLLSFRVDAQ
EBNA-1 inhibitor = blocks EBNA-1 binding to DNA. EBNA-1 DNA binding, fluorescence polarization. inhibition, % at 14.8 µM. 300,000 tested, 0.34% active. AID 1950; in the data active = inhibition above about 28%
p47phox inh = inhibitors of human p47phox binding; inhibition, % at 24.7 µM; AID 1274; 220,000 tested, 0.53% active; p47phox/p22phox peptide binding, fluorescence polarization, 2 h;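 active = inhibition above about 30%, limit read from the data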;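 note: 0% = p47phox with labelled peptide and 100% = labelled peptide alone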
ZTA counter = ZTA (EBV) inhibition in EBNA-1 counter-screen | ZTA-DNA binding, fluorescence polarization | P03206 | AID 2234 | inhibition, % at 11 µM | 320,000 tested, 0.15% active; in the data active = inhibition above about 33%
aDG glyco up = increases alpha dystroglycan glycosylation; Pro5-aDG cells, alpha-DG glycosylation AlphaScreen (IIH6); 0% Pro5, 100% B10-LARGE cell signal; activation, % at 10 µM; 360,000 tested, 0.22% active; AID 624168;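 active = activation of at least 8% versus controls, or a plate z-score of at least 8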;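 note: Pro5 are CHO cells carrying HIG-tagged alpha-DG that lacks glycosylation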
PG9 binder = binds the HIV-1 gp120 antibody PG9; TR-FRET gp120-PG9 antibody binding; inhibition, % at 6.7 µM; 360,000 tested, 0.43% active; AID 624416; in the data active = inhibition above about 8.5%
Rev-erbA confirm = confirmation of modulators of human Rev-erb alpha DNA binding; activation, % at 25 µM; shares compounds with Rev-erbA mod; Rev-erb alpha FITC-DNA binding, fluorescence polarization, 90 min; AID 1259319; 3,000 tested, 61% active;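 active = activation at or above a set limit, or at least 3 SD above the negative control mean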;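 note: 0% = 35 nM protein with DMSO and 100% = 750 nM protein high control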
RORg DNA counter = affects RORgamma DNA binding in a Rev-erb alpha counter-screen; shares compounds with Rev-erbA mod; purified RORgamma protein-FITC-DNA binding, fluorescence polarization; IC50, µM; 910 tested, 8% active; AID 1259320;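 active = Compounds whose fitted half-maximal concentration for disrupting protein-DNA binding is below 10 micromolar; the record names Rev-erb in its text, so the target is in doubt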
The depositor's hits bear a star; / = no result shown.

SMILES | Rev-erbA mod | EBNA-1 inhibitor | p47phox inh | ZTA counter | aDG glyco up | PG9 binder | Rev-erbA confirm | others
COc1ccc(-c2csc3nc(C(C)(C)C)oc(=O)c23)cc1OC | 2 | -2 | 3 | -18 | 0 | -2 | /
O=C(COc1ccc(/C=N/NC(=O)c2cc3ccccc3o2)cc1Br)Nc1ccccc1 | 19* | -9 | 38* | 9 | 0 | -63 | 26*
Cc1nc(SCC(=O)Nc2ccccc2C(F)(F)F)c(C#N)c(C)c1CC(=O)c1ccc(Br)cc1 | 43* | -9 | -10 | 0 | / | 1 | 7
CC(C)[C@H](NS(=O)(=O)c1ccccc1)C(=O)OCC(=O)NC(=O)c1cccn1C | -1 | 0 | -5 | 0 | 0 | -1 | /
CCN(C(=O)CSc1nc(C)nc2sc(C)c(C)c12)c1ccc(F)cc1 | 24* | / | / | -12 | 1 | 2 | 9
CCOc1ccc(-c2nnc3ccc(SCC(=O)Nc4nc5ccc(C)cc5s4)nn23)cc1 | 34* | -13 | 0 | 13 | 1 | 2 | 34* | RORg DNA counter=>40
CC(C)c1ccc(NC(=O)CSc2nc(=O)[nH]c3c2CCCC3)cc1 | 6 | 7 | / | 9 | 0 | 0 | /
CCc1noc(C)c1C(=O)Nc1ccc(F)c(F)c1 | 7 | -3 | / | -3 | 0 | 0 | /
[O-][n+]1ccccc1SSc1cccc[n+]1[O-] | 0 | / | / | / | / | / | /
CCOC(=O)COc1ccc(C(C)c2ccc(NC(=O)OC(C)(C)C)cc2)cc1 (stereo not given) | -1 | / | / | / | / | / | /
O=C1c2ccc(-c3ccc(F)cc3OCc3ccccc3)cc2S(=O)(=O)c2cccc(C(=O)N3CCN(c4ncc(Br)cn4)CC3)c21 | 75* | / | / | / | 0 | 0 | 66*
CC1=NOC(=O)/C1=C\c1ccc(-c2ccc(Br)cc2C(=O)O)o1 | 3 | -6 | -10 | -13 | 0 | 0 | /
COc1ccc(/C(O)=C2/C(=O)C(=O)N(CC3CCCO3)C2c2cccc(OC)c2)cc1 (stereo not given) | -1 | 4 | -11 | 10 | 0 | 2 | /
O=C(Cn1cc(C(F)(F)F)cc(Cl)c1=O)NCc1ccc(Cl)cc1Cl | 39* | 10 | / | 5 | 0 | 4 | 56* | RORg DNA counter=>40
O=C(CSc1ccccc1)NC1CCCCN(Cc2cccc(Cl)c2)C1=O (stereo not given) | 1 | / | / | / | / | / | /
CC(=O)[C@@]1(O)CCC2C3C[C@H](C)C4=CC(=O)C=CC4(C)[C@@]3(F)[C@@H](O)C[C@@]21C (stereo not given in full) | 6 | / | / | / | / | / | /
CNC(=O)CSc1nc(-c2ccccc2)c(-c2ccccc2)o1 | 14* | 6 | -6 | 4 | 0 | 0 | 11
CCOc1cccc2cc(-c3cn4cc(C)ccc4n3)c(=O)oc12 | 53* | 3 | 7 | 1 | 0 | 3 | 25*
c1ccc(C2CCC3(CC2)CCC3NCc2cccs2)cc1 (stereo not given) | 3 | / | / | / | / | / | /
O=C(Nc1ccc2c(c1)C(=O)NC2=O)c1ccc2ncsc2c1 | 57* | -4 | -22 | 15 | 0 | 2 | 54* | RORg DNA counter=6*
CCOC(=O)N1CCN(c2c(-c3ccccc3)c3cc(Cl)ccc3[nH]c2=O)CC1 | 33* | -3 | -8 | -8 | 1 | 1 | -1
Cc1ccc(/C(O)=C2/C(=O)C(=O)N(c3ccccn3)C2c2ccc(F)cc2)cc1 (stereo not given) | -12 | -15 | / | -8 | 0 | 4 | /
COc1cc(/C=C(/NC(=O)c2ccccc2)C(=O)N2CCOCC2)c([N+](=O)[O-])cc1OC | 2 | 13 | / | 10 | 0 | -1 | /
COc1ccc(C(=O)OCc2cc3cccc(C)c3[nH]c2=O)cc1 | 59* | -4 | -4 | 6 | 0 | 6 | 26*
CC(C)c1nc2sc3c(NCc4ccco4)ncnc3c2c2c1COC(C)(C)C2 | 1 | 2 | -31 | -5 | 0 | 1 | /
SMILES | Rev-erbA mod | EBNA-1 inhibitor | p47phox inh | ZTA counter | aDG glyco up | PG9 binder | Rev-erbA confirm | others
O=C(Nc1ccc(C(F)(F)F)cc1)c1cc(-c2cccnc2)nc2ccc(Br)cc12 | 34* | -6 | -16 | -3 | 0 | 0 | 22*
CSc1ncccc1C(=O)OCC(=O)c1ccc(Cl)s1 | 2 | / | / | / | 0 | -2 | /
COc1cccc2cc(C(=O)NCc3ccc(Cl)cc3)c(=O)oc12 | 21* | -9 | / | 5 | 0 | 0 | 10
Cc1ccc(-n2nc3c(N4CCC(C(=O)NCc5ccccc5C)CC4)nnc(C)c3c2C)cc1 | / | -5 | / | -6 | 0 | / | /
COc1ccc(-n2nc(C(=O)NCC(=O)NCc3ccc(F)cc3)c3ccccc3c2=O)c(OC)c1 | 27* | / | 0 | / | 0 | 0 | 2
CCCCc1cc(=O)oc2cc(OCC(=O)N3CCc4ccccc43)ccc12 | 15 | -12 | -6 | 2 | 0 | -1 | /
O=C(O)c1cccc(-n2c(/C=C/c3ccccc3)nc3ccccc3c2=O)c1 | 4 | 3 | / | -20 | 0 | -1 | /
COc1ccc(/C=C2\SC(=O)N(CC(=O)Nc3cccnc3)C2=O)cc1OC | 8 | 1 | -9 | 25 | 0 | -3 | /
O=C(Nc1ccccn1)c1c(O)c2cccc3c2n(c1=O)CCC3 | 32* | 7 | -8 | 1 | 1 | 1 | 7
Cc1ccc(S(=O)(=O)N(C)c2ccc(OCC(=O)Nc3nc4ccccc4s3)cc2)cc1 | -8 | 8 | -41 | 7 | 0 | -3 | /
CCOC(=O)[C@@H]1[C@H]2COc3cc(OC)ccc3[C@H]2N2C(=O)N(c3cccc(Cl)c3)C(=O)[C@@]12C | / | -5 | / | 5 | 0 | / | /
COc1ccccc1-n1cnc2sc(-c3ccccc3)cc2c1=O | 20* | 0 | 9 | 15 | 0 | 1 | 5
CCc1ccc(-c2cc3c(=O)n(CC(=O)N4CCCC4)nc(C)n3n2)cc1 | 49* | 3 | / | -13 | 0 | -1 | 20*
O=C(Nc1nc(-c2cc3ccccc3o2)cs1)c1ccc(S(=O)(=O)N2CCCC2)cc1 | 3 | -16 | -6 | 11 | 5 | -2 | /
CN(C)CCN(Cc1ccccc1)S(=O)(=O)c1ccc2c(c1)n(C)c(=O)c(=O)n2C | -2 | 10 | -11 | -3 | 0 | 0 | /
N#Cc1c(SCC(N)=O)nc(-c2ccccc2)c2c1CCCC2 | 6 | -9 | 6 | -2 | 0 | 4 | /
CN(Cc1ccccc1)C(=O)c1cnc(Cc2c[nH]c3ccccc23)c(I)c1 | 16* | / | / | / | 0 | 1 | 3
CN(c1ccc(Cl)cc1)c1cc(=O)n(C)c2ccccc12 | 22* | 5 | -3 | -1 | 0 | 1 | 18*
Cc1cc(NC(=O)C(C)Sc2nc(-c3cccs3)nc3ccccc23)no1 (stereo not given) | 42* | / | / | / | 0 | 5 | 13
Cc1ccc2oc(-c3cccc(NC(=O)c4ccc(Br)o4)c3)nc2c1 | 10 | 0 | -38 | 3 | 0 | 0 | /
COc1ccc2oc(C(=O)Nc3nc4ccc(S(C)(=O)=O)cc4s3)c(C)c2c1 | 31* | -15 | / | -2 | 1 | -1 | 0
